The list is a sample of the results.
aSyn UTR act = Activators via SNCA 5'UTR binding, MLPCN. activity score, % (tested at 7.5 µM), hits read low. AID 1814. alpha-synuclein 5'UTR reporter, activators screen. 7.1% of 300,000 active; in the data active = activity score below about -60%
An asterisk follows results filed as active.

SMILES	aSyn UTR act
O=[N+]([O-])c1cccnc1Oc1ccc(C2SCCS2)cc1	-106.3*
O=[N+]([O-])c1cccnc1Oc1ccc(OCc2ccccc2)cc1	-78.7*
COc1cccc(C(=O)NC(=O)Nc2cc(C)on2)c1	-93.8*
COc1cc(C)c(C(C)C)cc1S(=O)(=O)n1cnc(C)c1	64.3
Cc1ccc(C(=O)Nc2c3c(nn2C(C)(C)C)CS(=O)(=O)C3)cc1[N+](=O)[O-]	-79.3*
CCCCCc1nnc(NC(=O)C2CCCO2)s1 (stereo unspecified)	-90.3*
COCCNc1oc(-c2ccc(Cl)cc2)nc1C#N	-161.7*
Cc1cc(-c2n[nH]c(=S)o2)c(C)n1-c1ccccc1	-144.3*
CCN1CCN(S(=O)(=O)c2ccc(Cl)c(C(=O)NCCc3ccccc3)c2)CC1	-68.8*
COc1ccc(NC(=O)C(=O)NCC2CCCN2S(=O)(=O)c2ccc(C)cc2)cc1 (stereo unspecified)	90.6
COc1cc(/C=N/NS(=O)(=O)c2ccc3ccccc3c2)ccc1OCc1ccc(C(=O)O)cc1	84.3
COc1ccc(N/N=C(C)/C(=N/O)C(=O)Nc2ccccc2)cc1	-87.4*
Cc1ccc(OCc2cnc(Cl)s2)c(C)c1	-134.3*
COc1ccc(NC(=O)/C(Cl)=C(/Cl)S(=O)Cc2ccccc2)cn1 (stereo unspecified)	120.9
COc1cc(/C=C(/C(=O)c2cccs2)c2nc3ccccc3[nH]2)cc(OC)c1O	-224.4*
Fc1ccc(Cn2ccc(-c3cnc(-c4ccccc4)s3)n2)cc1	-139.6*
CCCCNC(=O)Nc1nc2ccccc2s1	-80.8*
COc1cc(-c2noc(C)c2/C=C/c2ccc(N)cc2)cc(OC)c1OC	103.8
CCC(=O)NCCc1nc2cc(NC(=O)c3ccc(Cl)cc3)ccc2n1C	-175.1*
Cc1cc(OCc2cc(C(=O)N3CCCCCC3)no2)cc(C)c1Cl	-131.7*
CN(C)c1ccc(-n2cc3c(=O)n(C)c(=O)n(C)c3c2)cc1	-198.2*
CC1CN(C(=O)Nc2ccc3snnc3c2)c2ccccc21 (stereo unspecified)	-67.0*
CC(=O)Nc1ccc(-c2cn3ccsc3n2)cc1	-71.3*
CCN(CC)S(=O)(=O)c1cc([N+](=O)[O-])ccc1NNC(=O)Nc1ccc(Cl)c(Cl)c1	58.4
O=C(OCCN1CCOCC1)c1ccc2c(c1)OCCO2	-93.5*
SMILES	aSyn UTR act
C/C(=N\NC(=O)c1ccc(F)cc1)c1ccccn1	-93.2*
O=C(OCC(=O)N1CCCC1)c1ccccc1O	-84.7*
COCCn1c(-c2ccccc2)cnc1N	-82.7*
CC1(C)OC(=CC=Nc2ccc(Cl)cc2)OC1(C)C	102.9
O=[n+]1c2c(n([O-])c3cc(F)c(N4CCCC4)cc31)CCCC2	-77.0*
Cc1cc(C)n2cc(CSc3nc4ccccc4s3)nc2n1	-107.1*
Cc1ccc(C2=NNC(C(O)C(O)C(O)C(C)O)S2)cc1 (stereo unspecified)	-87.1*
O=C(O)c1ccc(/C=N/N2CCN(c3ccccc3)CC2)cc1	-207.0*
Cc1nc(N)sc1-c1csc(Nc2ccc(Cl)cn2)n1	-141.6*
CCOC(=O)C1CCN(C(=O)c2cc(COc3ccc(OC)c4ccccc34)on2)CC1	-124.1*
Cc1nc2c(-c3ccccc3)cnn2c(N2CCOCC2)c1C	-191.5*
CCOc1ccc(N2C(=O)/C(=C/c3ccccc3)N=C2SC)cc1	-89.0*
O=C(NCCC1=CCCCC1)c1ccc([N+](=O)[O-])cc1	-146.7*
COc1ccc(NC(=O)Nc2nnc(C(C)(C)C)s2)cc1	-66.9*
CN(C)c1cccc(C(=O)Nc2cccc(F)c2)c1	-175.2*
CN(C(=O)c1cc2sccc2n1C)C1CCCCC1	-109.6*
CC(C)OC(=O)CSc1nc2cc3c(cc2cc1C#N)OCO3	-149.1*
CC(C)(C)C(=O)Nc1nc2c(s1)CN(Cc1ccccc1)CC2	-92.3*
COC(=O)c1sc(NC(=O)c2ccoc2C)nc1C	-136.1*
Cc1nnc(SCC(=O)Nc2nc3c(s2)CC(C)CC3)s1 (stereo unspecified)	-74.6*
O=C(Nc1nc2c(ccc3ccccc32)s1)c1ccco1	-293.2*
Cc1nnc(NC(=O)c2ccc3ccccc3c2)s1	-145.2*
O=C(Nc1nnc(C(F)(F)F)s1)C1COc2ccccc2O1 (stereo unspecified)	-69.1*
COc1ccc(/C=N/Nc2cc(C)nc3ccc(Br)cc23)cc1	99.9
Cc1ccc(OC(=O)c2sc3ncn(C)c(=O)c3c2C)cc1	-120.2*
SMILES	aSyn UTR act
Cc1ccc(N=Nc2c(C)[nH]n(C(N)=S)c2=O)cc1	-115.7*
O=C(CN1C(=O)CCC1=O)Nc1nc(-c2nc3ccccc3s2)cs1	-113.7*
COc1cccc(OCc2cc(/C=N/Nc3ccc(C(=O)O)cc3)ccc2OC)c1	-91.6*
Cn1c(CCNC(=O)c2ccco2)nc2cc(NC(=O)c3ccco3)ccc21	-143.7*
COc1cc(SC)ccc1C(=O)Nc1cccc(C)n1	-87.5*
CCOc1ccc2c(c1)C(C)=CC(C)(C)N2S(=O)(=O)c1ccc(C)cc1	103.2
COc1ccc(Nc2cc(Nc3ccccc3)ncn2)cc1	-80.9*
CCC(C)/C(C)=N/NC(=O)c1ccc(CSc2nc3ccccc3s2)cc1 (stereo unspecified)	-156.1*
CCC1CCCCN1CCCNC(=O)Cn1c2ccccc2c2nc(=O)cc(C)n21 (stereo unspecified)	-138.9*
COc1ccc(/C(N)=N/OC(=O)c2cccs2)cc1OC	-185.8*
CN(C)/C=N/c1ncn(-c2ncc(C(F)(F)F)cc2Cl)n1	-84.8*
C/C(=N\NC(=O)c1nnn(-c2nonc2N)c1CN(C)c1ccccc1)c1ccccn1	88.4
COC(=O)c1cc2c(s1)-c1ccc(OC)cc1CC2	-211.7*
COc1ccc(NC(=O)Nc2ccc(F)cc2)cn1	-64.5*
CC(/C=N/NC(=O)c1ccccc1F)=C\c1ccccc1	-137.8*
O=C1C(Cl)=C(NCCN2CCCCC2)C(=O)c2ccccc21	54.0
CCOc1cc(CNc2ccccc2)cc(Br)c1OCC(=O)NC(C)(C)C	48.8
CCC(=O)Nc1cccc(NC(=O)c2cc3ccccc3o2)c1	-167.7*
CN1/C(=C\C(=O)c2cccc([N+](=O)[O-])c2)Sc2ccccc21	-83.4*
COc1ccc(C(=O)NC(=O)COC(=O)c2ccc3ncsc3c2)cc1	-82.1*
CC(C)(C)C(=O)NC(=S)Nc1ccccc1F	-72.4*
CC(=O)Nc1cccc(Oc2nc(-c3ccccn3)nc3ccccc23)c1	-128.6*
COc1ccc(/C=C/C(=O)Nc2cc(C(F)(F)F)ccc2Cl)cc1	-61.6*
CCCC(=O)Nc1nc(-c2ccc(OC)cc2)cs1	-123.2*
CCCOC1CCCN(C(=O)CCc2nnc(-c3ccc4c(c3)OCO4)o2)C1 (stereo unspecified)	-73.4*
SMILES	aSyn UTR act
COc1ccc(C(=O)N/N=C/c2c[nH]c3ccccc23)cc1	-70.5*
O=C(NNc1nc(-c2ccc(F)cc2)cs1)c1ccccc1	90.4
Cc1ccc(C(=O)Nc2cccc3cccnc23)cc1C	-87.0*
COC(=O)c1ccc(NC(=O)Nc2ccccc2C)cc1	-106.6*
COc1ccc(C(=O)c2ccsc2N)cc1	-97.3*
O=C1C=C(c2ccccc2)C[C@H](c2cccs2)[C@H]1n1nnc([N+](=O)[O-])n1	88.3
CCOC(=O)N1CCN(C(=O)CSCC(=O)Nc2nc(-c3ccc(OC)cc3)cs2)CC1	-96.8*
Cc1nc(N)sc1-c1csc(Nc2ccccc2)n1	-129.7*
Cc1nc2ccc(S(=O)(=O)Nc3cc(-c4nc5cccnc5s4)ccc3C)cc2s1	-84.7*
COC(=O)Nc1nc(-c2ccccc2)c(C(=O)c2ccc(Cl)cc2)s1	94.4
COCc1nnc(NC(=O)c2cccc(NC(=O)C(C)C)c2)s1	-72.7*
Cc1c(C(=O)NCCCN2CCCCC2)oc2ccc3c(c12)C(O)CC1(CCCCC1)O3 (stereo unspecified)	76.0
COC(=O)c1c(NC(=O)c2ccccc2[N+](=O)[O-])sc2c1CC(C)(C)NC2(C)C	-69.6*
CS(=O)c1ccccc1-c1nc(-c2ccc(Cl)cc2)no1 (stereo unspecified)	-143.1*

Assay outcomes as filed in PubChem.
